Results from PubChem BioAssay (NCATS).
Results filed as inconclusive are left out. Values without a mark were called inactive. Active and inactive are the calls of the source. The call rests on the fitted dose curve; in most records, active means well fitted inhibition curve with a large enough effect; inconclusive means small, poorly fitted or top-dose-only effect; inactive means flat fitted curve, though single readings scatter.

Assay: P-glycoprotein substrates identified in KB-8-5-11 adenocarcinoma cell line, qHTS therapeutic library screen (AID 1346987); further: nearly all actives have a fitted effect of over 65% in size
Conditions: KB-8-5-11 (P-gp overexpressing) viability, CellTiter-Glo, 72 h; series mostly up to 44.5 µM; activity change, negative = cytotoxicity: at the top concentration
Summary of the method: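 P-gp-mediated resistance screen: KB-8-5-11 cells treated 72 h with compounds in dose-response. CellTiter-Glo viability.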
On the % scale 0 is the no-effect control and ±100 the full control effect; potency means the concentration at half of the fitted maximal effect.

Structure (SMILES)	activity change, negative = cytotoxicity	outcome	Potency
C[C@@H]1CN(Cc2ncccn2)C[C@H]1c1nc2c(cnn2C2CCOCC2)c(=O)[nH]1	-2.62%	–	–
N[C@@]1(C(=O)O)CC[C@H]2[C@H](C(=O)O)[C@H]21	–	inactive	–
CC(C)CCC[C@@H](C)[C@H]1CC[C@H]2[C@@H]3CC(=O)[C@H]4C[C@@H](O)CC[C@]4(C)[C@H]3CC[C@]12C	-15.6%	–	–
CC(/C=C/C1=CC2=CC(=O)C(C)(O)C(O)C2=CO1)=C\C(C)CCO (centres undefined)	7.59%	–	–
CC1CCCCN1S(=O)(=O)c1ccc(N2CCCC2=O)cc1 (centres undefined)	-10.6%	–	–
FC(F)(F)c1ccc(Nc2nc(-c3c(C(F)(F)F)nc4ccccn34)cs2)cc1	–	–	461 nM (active)
CC(CCC1(O)OC2CC3C4CCC5CC(O[C@@H]6O[C@H](CO)[C@@H](O)[C@H](O)[C@H]6O[C@@H]6O[C@@H](C)[C@H](O)[C@@H](O)[C@H]6O)C(O)CC5(C)C4CCC3(C)C2C1C)CO[C@@H]1O[C@H](CO)[C@@H](O)[C@H](O)[C@H]1O (some centres undefined)	1.44% [at 9.29 µM]	–	–
CC(C)C(N)C(=O)OCCOCn1cnc2c(=O)[nH]c(N)nc21 (centres undefined)	-5.91%	–	–
COC(=O)C[C@H]1C(C)(C)[C@H](OC(C)=O)C2CC3=C4CC(=O)O[C@@H](c5ccoc5)[C@]4(C)CCC3[C@@]1(C)C2=O (some centres undefined)	-7.57% [at 17.3 µM]	–	–
